In PubChem BioAssay AID720518 (National Center for Advancing Translational Sciences (NCATS), 2013):
Records with an inconclusive call do not appear. The source made the active and inactive calls. Calls come from the whole dose curve.

Test: qHTS for Inhibitors of Cell Surface uPA Generation: Wild-type Protective Antigen (WT-PrAg) Counterscreen for Cherry-picked Compounds; for activity (protection): 0% is about no effect
Details: cells, WT protective antigen toxicity counterscreen; series mostly up to 115 µM; activity (protection): at the top concentration
Potency is the fitted concentration of half-maximal effect.

SMILES	activity (protection)	Potency
CCN1CCCCC(=N/O)/C(=N/O)CCCC1	3.08% (inactive)	–
COc1ccccc1NC(=O)COc1ccc(C(=O)NCc2ccccc2)cc1OC	0.351% (inactive)	–
COCCN(C(=O)c1ccccc1OC)c1nnc(C)s1	-1.62% (inactive)	–
Cc1nc(NC(=O)COC(=O)CCc2ccccc2)c(Cl)cc1Cl	-2.5% (inactive)	–
CCC(C)Sc1nnc(NS(=O)(=O)Cc2ccccc2)s1 (stereo not drawn)	-1.55% (inactive)	–
CC(C)c1ccc(C2/C(=C(\O)c3ccc4c(c3)OCCO4)C(=O)C(=O)N2CCN2CCOCC2)cc1 (stereo not drawn)	-0.545% (inactive)	–
Cc1cccc(N2C(=O)c3cccc(Oc4ccc(Cl)cc4)c3C2=O)c1	0.86% (inactive)	–
COc1ccc(C(=O)N2CCN(c3ccc(C(C)=O)cc3)CC2)cc1S(=O)(=O)N1CCCC1	-0.95% (inactive)	–
O=C(Nc1cccc(NC(=O)c2ccc(F)cc2)c1)c1ccc(F)cc1	0.799% (inactive)	–
COC(=O)c1ccccc1NC(=O)Nc1nnc(N2CCCCC2C)s1 (stereo not drawn)	–	58.5 µM (active)
Cc1ccc2c(c1)N(CC(=O)NCCCc1ccccc1)C(=O)c1cccnc1O2	2.62% (inactive)	–
CCOc1ccc(-c2n[nH]c(=S)n2Cc2ccccc2)cc1	-0.239% (inactive)	–
COc1ccc(-c2cccc(-c3cc(=O)oc4cc(OC)c(OC)c(OC)c34)c2)cc1	-1.14% (inactive)	–
CCOc1ccc(CCNC(=O)Cc2ccc(NC3=NC4CS(=O)(=O)CC4S3)cc2)cc1OCC (stereo not drawn)	2.98% (inactive)	–
C=C(C(=O)O)C1CCC2(C)CCCC(C)(O)C2C1 (stereo not drawn)	-0.0048% (inactive)	–
CCCCCN(C(=O)CCC(=O)OCCOc1cccc(Cl)c1)c1c(N)n(CCCC)c(=O)[nH]c1=O	-0.186% (inactive)	–
CC1(C)CC(CCC(=O)NC(=S)Nc2ccccc2Cl)C(=O)O1 (stereo not drawn)	-1.58% (inactive)	–
O=C(N/C(=C\c1cccc([N+](=O)[O-])c1)C(=O)N1CCOCC1)c1ccc([N+](=O)[O-])cc1	0.117% (inactive)	–
O=C(CCCC(=O)N1CCN(c2ccccc2F)CC1)c1ccccc1	0.0653% (inactive)	–
CN(CCCNC(=O)Cn1cccc1C(=O)c1ccccc1)C1CCCCC1	-2.26% (inactive)	–
N#CCC(=O)N/N=C/c1ccc(OCC(=O)Nc2ccc(F)cc2)cc1	1.33% (inactive)	–
COCCN(CCOC)c1nc(-c2ccc(C)cc2)nc2ccccc12	-1.39% (inactive)	–
CC(C)c1ccc(NC(=O)COc2ccc(S(=O)(=O)N3CCOCC3)cc2)cc1	0.0707% (inactive)	–
